High-throughput results from PubChem BioAssay.
In the library only some 13% were active in any assay of this set; here they are far more common.
Pf growth 48h – Primary qHTS for delayed death inhibitors of the malarial parasite plastid, 48 hour incubation. P. falciparum luciferase growth in erythrocytes, 48 h. Potency, µM (highest dose often 28.7 µM), hits mostly inhibitors. 5.9% of 310,000 active. AID 504832, 2011
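Compounds are pin-transferred into medium, infected erythrocytes (2% hematocrit, 0.1% parasitemia final) are added, and plates sit one parasite generation at 37 C in 5% CO2. Detection reagent is then added and luminescence measured.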
Pf growth 96h – Primary qHTS for delayed death inhibitors of the malarial parasite plastid, 96 hour incubation; P. falciparum luciferase reporter growth, 96 h; Potency, µM (top dose mostly 28.7 µM), actives largely listed as inhibitors; 6.9% of 320,000 active
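Luminescence readout: decreased luciferase signal marks inhibited growth of reporter-expressing P. falciparum in infected red cells (2% hematocrit, 0.05% parasitemia final), exposed to compound two generations (96 h, 37 C, 5% CO2).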
HCMV inh – qHTS Assay for inhibitors of the human cytomegalovirus (HCMV); HFF cells, HCMV-luciferase reporter, 72 h; hits give low values; activity change, negative = inhibition, % at 57.5 µM; 4.5% of 410,000 active; in the data active = activity change below about -60%; inconclusive = no clear call, values can overlap the other calls; inactive = above about -39%
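Two compound doses tested in HFFs infected with HCMV-luciferase, MOI 1 PFU/cell, 72 h at 37C. Lysate luminescence read with OneGlo; data normalized against buffer-only and 10uM Salinomycin inhibitor controls.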
HCV inh – qHTS Assay for Inhibitors of Hepatitis C Virus (HCV); Huh7.5.1 HCVcc-Cre infection, luciferase reporter, 44 h; Potency, µM (doses to about 41.8 µM), usual class: inhibitors; 3.4% of 340,000 active; AID 651820, 2012
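Infectious HCVcc-Cre (~0.5 moi) was added to cells just after compound, with cells seeded 4 h earlier at 1,000 per well. Luciferase activity after 44 h culture reported infection; substrate was incubated 15 min at room temperature before reading.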
Of the large screens only hits and unclear results are named; the others gave an inactive call; ! = repeats disagree. Unless noted, calls follow the shape of the dose curve; as a rule, active = well fitted inhibition curve with a large enough effect; inconclusive = small, poorly fitted or top-dose-only effect, or another doubt; inactive = no such curve, though single readings can be large or run the other way.

CCc1nc2ccc(C(=O)N3CCN(S(=O)(=O)CC)CC3)cn2c1N(C)Cc1cccs1	none (no result: Pf growth 48h, Pf growth 96h, HCV inh)
COc1cc(OC)c(NC(=O)N2CCOc3ccc(C)cc32)cc1Cl	none (no result: Pf growth 48h, Pf growth 96h, HCV inh)
COc1cc2c(cc1OC)C1O[C@](CCCCN3C(=O)c4ccccc4C3=O)(C2)Oc2cc(C)n(Cc3ccccc3)c(=O)c21	Pf growth 48h inconclusive, Pf growth 96h 2.4µM (no result: HCMV inh, HCV inh)
CCCCc1cc(=O)oc2c(CN3CCCC3)c(O)ccc12	Pf growth 48h inconclusive, Pf growth 96h inconclusive
CCOC(=O)N1CCN(C(=S)NC(=O)c2c(-c3c(Cl)cccc3Cl)noc2C)CC1	Pf growth 48h inconclusive, HCMV inh -69
CC(C)(C)C(=O)N1CCN(c2ccnc3cc(Cl)ccc23)CC1	Pf growth 48h inconclusive, HCMV inh -98, HCV inh inconclusive
Cc1cccc(-n2c(C)cc(/C=N/NC(=O)c3cccc([N+](=O)[O-])c3C)c2C)c1	Pf growth 48h inconclusive, HCV inh inconclusive
COc1ccc2c(c1)C(C1=C(O)CC(C)(C)CC1=O)C1=C(CC(C)(C)CC1=O)O2 (centres undefined)	none (no result: Pf growth 48h)
CC(C)c1ccc(NC(=O)CSc2ncnc3c2sc2ccccc23)cc1	none (no result: Pf growth 48h, Pf growth 96h, HCV inh)
COc1ccc([C@]23Cc4ccccc4C(O2)C2=C(CC(C)(C)CC2=O)O3)cc1	Pf growth 48h inconclusive, Pf growth 96h 0.601µM (no result: HCMV inh, HCV inh)
O=C(C(=O)N1CCC(Cc2ccccc2)CC1)c1ccccc1	none (no result: Pf growth 48h, Pf growth 96h, HCV inh)
NS(=O)(=O)c1ccc(Nc2nc(-c3cccc([N+](=O)[O-])c3)cs2)cc1	Pf growth 96h inconclusive, HCMV inh inconclusive, HCV inh 25µM
O=C(Nc1ccc(F)c(Cl)c1)N1CC=C(c2c[nH]c3ccccc23)CC1	none (no result: Pf growth 48h, Pf growth 96h, HCV inh)
CCCCn1c(CN2CCN(C(=O)c3ccco3)CC2)nc2c1c(=O)n(C)c(=O)n2C	Pf growth 48h inconclusive, Pf growth 96h 13.1µM
CCN1CCN(c2ccc(N3CCN(S(=O)(=O)c4ccc(C)c([N+](=O)[O-])c4)CC3)nn2)CC1	Pf growth 48h 13µM, Pf growth 96h 0.93µM, HCV inh inconclusive
Cc1ccc(S(=O)(=O)N2C[C@H]3[C@H]4C(=O)N(c5ccccc5)C(=O)[C@H]4C[C@H](OC(=O)NCc4ccccc4F)[C@@]3(O)C2)cc1	none (no result: Pf growth 48h, Pf growth 96h, HCV inh)
Cn1c(=O)oc2cc(S(=O)(=O)Nc3ccc4c(c3)OCCO4)ccc21	Pf growth 48h inconclusive, HCMV inh -90.9
CCOC(=O)C1CCCN(C(=O)c2ccccc2NC(=O)c2nsc3ccccc23)C1 (centres undefined)	none (no result: Pf growth 48h, Pf growth 96h, HCV inh)
CCC(C)(C)NC(=O)C(c1ccc(OC)cc1)N(CCOC)C(=O)CCC(=O)Nc1nccs1 (centres undefined)	Pf growth 96h inconclusive
COc1ccc(N2CCN(S(=O)(=O)/C=C/c3ccccc3)CC2)cc1	none
O=c1c2c(nc3c(-c4ccc(Cl)cc4)c[nH]n13)CCC2	Pf growth 48h 10.4µM, HCMV inh -76.6, HCV inh inconclusive
CCOC(=O)c1cc(C)n(CC2CCC(C(=O)Nc3ccc(OC)cc3)CC2)c1C (centres undefined)	none (no result: Pf growth 48h, Pf growth 96h, HCV inh)
O=C(Nc1cccc(C(F)(F)F)c1)Oc1ccc(Cl)c2cccnc12	Pf growth 48h 2.6µM, Pf growth 96h 2.3µM, HCMV inh inconclusive, HCV inh inconclusive
CCOc1ccc(-c2c(C(=O)N/N=C/c3ccc(Cl)cc3)nnn2-c2nonc2N)cc1	Pf growth 48h 9.28µM, Pf growth 96h inconclusive
O=C(COc1ccccc1)N(Cc1cccnc1)c1nc2c(F)cccc2s1	none (no result: Pf growth 48h, Pf growth 96h, HCV inh)
CCC(C(=O)NCCC1=CCCCC1)n1nc(C)c2c(C)n(-c3ccccc3)nc2c1=O (centres undefined)	Pf growth 48h inconclusive, Pf growth 96h 12µM
Cc1ccc(S(=O)(=O)N(CC(=O)NCc2ccncc2)C2CCCCC2)cc1	Pf growth 48h inconclusive, Pf growth 96h 8.28µM
CC(C)C[C@@H]1COc2cc(F)ccc2S(=O)(=O)N1	none (no result: Pf growth 48h, Pf growth 96h, HCV inh)
CC(C)C(C(=O)NC(C)(C)C)N(CCN1CCOCC1)C(=O)CNS(=O)(=O)c1ccccc1 (centres undefined)	Pf growth 96h 1.85µM
CC(C)CSc1ccccc1NC(=O)c1sc2nc(-c3ccncc3)ccc2c1N	none (no result: Pf growth 48h, Pf growth 96h, HCV inh)
COc1ccc(S(=O)(=O)N2CCN(c3nc(-c4cccnc4)nc4ccccc34)CC2)cc1	Pf growth 48h 2.9µM, Pf growth 96h 2.1µM, HCV inh inconclusive
COc1ccc(CCNC(=O)CCn2c(SCC#N)nc3ccccc3c2=O)cc1OC	HCV inh 13µM (no result: Pf growth 96h)
COc1ccccc1NC(=O)CSc1nc2ccccc2c(=O)n1CCNC(C)=O	Pf growth 48h inconclusive, Pf growth 96h 8.3µM
CCOc1ccccc1C(=O)NCCCN1CCN(CCCNC(=O)c2ccccc2OCC)CC1	Pf growth 48h inconclusive, Pf growth 96h inconclusive, HCV inh 10µM!
CC(Oc1ccc(Cl)cc1Cl)c1nc(-c2ccc(NC(=O)c3cccnc3)cc2)no1 (centres undefined)	Pf growth 48h 3.3µM, HCMV inh -72, HCV inh 11µM!
CCn1c(SCC(=O)N(Cc2ccccc2)C2CCS(=O)(=O)C2)nc2ccccc2c1=O (centres undefined)	Pf growth 48h 5.22µM (no result: Pf growth 96h)
O=C(O)c1ccc(NC2=C/C(=N/S(=O)(=O)c3ccccc3)c3ccccc3C2=O)cc1	Pf growth 48h inconclusive, HCMV inh -101.0, HCV inh 6.31µM
